Experimental data as given in PubChem BioAssay AID1239 (SRMLSC, 2008).
About 3,100 (1.6%) of roughly 190,000 compounds were called active. This excerpt belongs to a sample that is enriched for actives. Values without a mark were called inactive. Rule as the data show it: active = fold change above about 3.3; inconclusive = no clear call, values can overlap the other calls; inactive = below that.

Test: activators of NF-kB expression in neurons, primary screen, cell-based, HTS (AID 1239)
Details: human neuronal cells, NF-kB reporter expression; at 12.5 µM; stronger effect = higher value
`CCOC(=O)c1ccc(NC2Nc3cc(C)nn3S2)cc1` (configuration not stated) showed a fold change of 1.14. With `COC(=O)COc1ccc(C2NC(=O)NC(C)=C2C(=O)NCc2ccccc2)cc1OC` (configuration not stated) the fold change was 1.01. Work on `CCOc1ccc2nc(Nc3nc4ccc(NC(C)=O)cc4s3)sc2c1` yielded a fold change of 0.85. Compound `CC1(C)CC(=O)CC2(C1)NCC(c1ccccc1Cl)c1c2[nH]c2ccccc12` (configuration not stated) has a fold change of 0.75. With `CCNc1nc(-c2cc3ccccc3o2)cs1` the fold change was 1.19. In the case of `CCC(=O)Oc1cccc(C(=O)Nc2ccc(-c3nnc(-c4ccco4)o3)cc2)c1`, the fold change is reported as 0.99. `COc1cccc(-c2nc(S(=O)(=O)c3ccccc3)c(N3CCOCC3)o2)c1` gave a fold change of 1.11. With `Cc1cc(OCC(=O)NC2CCN(C)CC2)ccc1[N+](=O)[O-]` the fold change was 0.99. Work on `Cc1ccc(N(NC(=O)C(C)(C)O)C(=O)c2ccccc2)cc1C` yielded a fold change of 1.37. With `O=c1[nH]c(CCl)nc2cc(-c3ccc(Cl)cc3)sc12` the fold change was 4.29 (active). With `CCOc1ccc2cc(C#N)c(SCC(=O)OC)nc2c1` the fold change was 5.87 (active). In the case of `CCc1ccc2oc(-c3ccc(N)cc3)nc2c1`, the fold change is reported as 5.55 (active). In the case of `CNC(=S)N1N=C(c2ccccc2)CC1c1ccc(Br)cc1` (configuration not stated), the fold change is reported as 1.3. For `c1ccc(-n2ncc3c(N4CCCC4)ncnc32)cc1`, the fold change was 5.1 (active). With `CCOC(=O)c1[nH]ncc1CN1CCCC(C(=O)c2ccc(OC)cc2C)C1` (configuration not stated) the fold change was 1.04. `CCCCCCCCC(=O)NCCOc1ccccc1` gave a fold change of 1.12. With `Clc1ccc2nc(CSc3ccccc3)cn2c1` the fold change was 3.83 (active). With `CCOc1ccc2nc(NCCNS(=O)(=O)c3ccccc3)c(C#N)cc2c1` the fold change was 1.4. For `C#CCSc1nnc(-c2sc3ccccc3c2Cl)o1`, the fold change was 3.81 (active). `COc1ccc2nc(Nc3nc(-c4ccncc4)cs3)sc2c1` gave a fold change of 1.6. `CN(c1ccccc1)c1ccc(/C=c2\s/c(=C(/C#N)C(=O)C(C)(C)C)n(Cc3ccco3)c2=O)cc1` showed a fold change of 1.52. `CCC(C)(NC(=O)c1ccccn1)C(=O)NC1CCCCC1` (configuration not stated) gave a fold change of 1.15. `Cc1nnc(SCC(=O)N2CCc3ccccc32)n1-c1ccccc1` gave a fold change of 1. `C/C(=N\Nc1ncc(Cl)cc1Cl)c1ccc(S(=O)(=O)NCc2ccco2)cc1` gave a fold change of 1.29. In the case of `COc1cc(NC(=S)NCc2ccc(S(N)(=O)=O)cc2)cc(OC)c1`, the fold change is reported as 1.03. `CC(C)(C)NC(=O)CN(C(=O)c1ccc(Cl)nc1)c1cccc2ccccc12` gave a fold change of 0.94. With `O=C(/C=C/c1ccc2c(c1)OCO2)NCc1cn2cc(Cl)ccc2n1` the fold change was 1.09. `O=c1[nH]n2c(-c3ccccc3)nc(O)c2c2ccccc12` showed a fold change of 1.02. Work on `CCN(CC(=O)Nc1ccc(Cl)c(S(=O)(=O)N(C)C)c1)Cc1nc2ccccc2c(=O)[nH]1` yielded a fold change of 0.79. In the case of `O=c1oc2c(CN3CCCCC3)c(O)ccc2c2c1CCCCC2`, the fold change is reported as 1.01. `Cn1cnnc1Sc1ccc(CN2CCN(C3CCCC3)C(CCO)C2)o1` (configuration not stated) gave a fold change of 1.08. With `O=C(O)/C=C/c1cn(-c2ccccc2)nc1-c1cccs1` the fold change was 1.14. Work on `CCOC(=O)CCNC(=O)N1CCCC(C(=O)c2ccccc2SC)C1` (configuration not stated) yielded a fold change of 1. For `COc1cc(OC)c(C2=NOC(C(=O)Nc3c(C)n(C)n(-c4ccccc4)c3=O)C2)cc1Cl` (configuration not stated), the fold change was 0.97. In the case of `CCOC(=O)Cc1csc(NC(=O)COc2ccc3c(C)cc(=O)oc3c2)n1`, the fold change is reported as 0.61. With `CCC(=O)NC(=Nc1nc2ccccc2s1)NC(=O)CC` the fold change was 6.73 (active). In the case of `COc1ccc(-n2ncc3c(N4CCc5ccccc54)ncnc32)cc1`, the fold change is reported as 0.87. In the case of `Cc1csc(NC(=O)NC2(C(F)(F)F)Oc3ccccc3O2)n1`, the fold change is reported as 5.29 (active). For `COc1ccc(-c2nnc3ccc(SCc4ccccc4)nn23)cc1`, the fold change was 0.97. For `CCCCCc1ccc(-c2ccc(C(=O)O)cc2)nc1`, the fold change was 6.88 (active). For `CC(C)(C)[Si](OCC[C@@H]1C[C@@]1(C)[C@@H](NP(=O)(c1ccccc1)c1ccccc1)c1ccccc1)(c1ccccc1)c1ccccc1`, the fold change was 3.34 (active). In the case of `CCCCOc1ccc(C(=O)NCc2ccncc2)cc1`, the fold change is reported as 1.15. `O=C(Nc1ccc2c(c1)OCCO2)c1ccc(Cl)c(S(=O)(=O)N2CCCCC2)c1` gave a fold change of 0.9. For `COc1ccccc1-c1cc(C(=O)NCCCn2ccnc2)no1`, the fold change was 1.28. `COC(=O)c1c(NC(=O)CCCC(=O)O)sc2c1CCCCC2` gave a fold change of 0.98. `COc1ccc(-n2c(C)cc(C(=O)CSc3nnc(-c4cccs4)o3)c2C)cc1` gave a fold change of 0.93. For `O=C(O)CCn1c(SCc2cc(=O)n3ccccc3n2)nc2ccsc2c1=O`, the fold change was 1.78. `O=C(c1ccc2c(c1)N(Cc1ccc(F)cc1)C(=O)c1ccccc1S2(=O)=O)N1CCN(c2ccccn2)CC1` showed a fold change of 0.68. With `O=C(Nc1ccc(-c2nnc(-c3ccccc3)o2)cc1)C1CCCO1` (configuration not stated) the fold change was 4.06 (active). Work on `C=CCn1c(-c2sc(-c3ccccc3)nc2C)n[nH]c1=S` yielded a fold change of 1.29. `OCC1(Cc2ccccc2C(F)(F)F)CCN(Cc2cccc3cnccc23)CC1` showed a fold change of 0.85. Compound `CC(C)CCC(C)NC(=O)c1ccc2nccnc2c1` (configuration not stated) has a fold change of 1.64. `Cc1nn(C)c(C)c1S(=O)(=O)N1CCC(CO)(Cc2ccc(Cl)cc2)CC1` gave a fold change of 0.97. `CN1c2ccccc2-c2nc3ccccc3n2C1c1ccco1` (configuration not stated) gave a fold change of 1.03. Work on `COC(=O)CCNC(=O)c1ccc2[nH]c(C)c(C)c2c1` yielded a fold change of 0.99. Compound `O=C(CSc1cccc[n+]1[O-])c1ccc(-c2ccccc2)cc1` has a fold change of 2.45. For `CCO/C=C1\C(=O)N(c2ccc(OCC)cc2)C(=O)c2ccccc21`, the fold change was 1.05. Compound `c1ccc(Nc2nc(N3CCOCC3)c3ccccc3n2)cc1` has a fold change of 0.6. Work on `COc1ccc(/C=C(\C#N)C(=O)ONC2=NCCCCC2)cc1` yielded a fold change of 1.26. With `Cc1nnc(SCCCCSc2nnc(C)c(=O)[nH]2)[nH]c1=O` the fold change was 1.03. In the case of `C=CCN(C(=O)c1cc(C)cc(C)c1)C1(C(=O)Nc2ccccc2)CCN(C(C)C)CC1`, the fold change is reported as 0.87. For `O=C(O)c1cccc(N=NN2CCCCCC2)c1`, the fold change was 5.59 (active). Compound `CCN1CCN(CC(=O)Nc2sc3c(c2C#N)CCC3)CC1` has a fold change of 1.03. With `CCOc1cccc(/C=C/c2ccc3ccccc3n2)c1OC(C)=O` the fold change was 4.82 (active). Work on `O=C(O)c1ccc(NC(=O)c2cn(-c3ccccc3)nc2-c2ccc(Cl)cc2)cc1` yielded a fold change of 1.11. In the case of `CCc1nnc(NC(=O)CCCSc2nc3ccccc3[nH]2)s1`, the fold change is reported as 1.01. Compound `CSc1ccc(CN(C)CC(=O)NCc2ccc(F)cc2)cc1` has a fold change of 1.02.
